Shown are actives, neighbours in structure and some others; about 9.3% of the full set was active somewhere.
FLuc modulator: firefly luciferase modulation, counter-screen for miR-21 project. 6.9% of 360,000 active. Potency, µM (top dose mostly 57.5 µM), for the others: at the highest dose activity change, negative = inhibition, actives largely listed as inhibitors. AID 588342. P08659. purified FLuc, Km substrates, luminescence inhibition;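 also: plate controls were vehicle for no effect and reference inhibitor for full effect; nearly all actives have a fitted effect of over 55% in size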
Target sequence (P08659 whole entry, looked up): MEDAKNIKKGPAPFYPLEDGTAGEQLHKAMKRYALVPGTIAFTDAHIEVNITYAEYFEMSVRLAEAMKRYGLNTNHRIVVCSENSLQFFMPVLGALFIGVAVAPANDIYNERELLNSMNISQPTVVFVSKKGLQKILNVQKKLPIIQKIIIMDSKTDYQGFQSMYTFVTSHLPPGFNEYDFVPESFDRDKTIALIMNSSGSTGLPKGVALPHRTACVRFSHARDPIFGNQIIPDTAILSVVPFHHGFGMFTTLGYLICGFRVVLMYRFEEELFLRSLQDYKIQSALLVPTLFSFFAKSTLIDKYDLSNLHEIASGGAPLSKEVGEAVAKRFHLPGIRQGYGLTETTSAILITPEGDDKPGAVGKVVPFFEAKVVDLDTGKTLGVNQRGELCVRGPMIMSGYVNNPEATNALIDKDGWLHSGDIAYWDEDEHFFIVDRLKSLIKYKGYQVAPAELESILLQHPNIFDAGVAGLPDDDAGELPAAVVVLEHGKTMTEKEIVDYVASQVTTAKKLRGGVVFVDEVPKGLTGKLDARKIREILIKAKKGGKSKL
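Purified P. pyralis luciferase, 10 nM final, with Km-level 10 uM D-luciferin and 10 uM ATP in 50 mM Tris acetate pH 7.5, 10 mM Mg acetate, 0.01% Tween-20, 0.05% BSA; 6-point qHTS titration about 60 µM downward; luminescence read.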
ELG1 repair inh: blocks ELG1-dependent DNA repair in HEK293T cells | HEK293T ELG1-luciferase reporter, luminescence, 16 h; DNA damage induced by 5-fluorouridine | Potency, µM (doses to about 46.1 µM), for the others: at the highest dose activity change, negative = inhibition, most hits filed as inhibitors | 2.3% of 330,000 active; also: % is scaled to controls: 0 for no effect and ±100 for the full control effect; nearly all actives have a fitted effect of over 55% in size
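HEK293T cells expressing luciferase-tagged ELG1 (2,000/well) received 5-Fluorouridine plus compound or DMSO for 16 hr at 37 °C. Luciferase was read by ONE-Glo luminescence after 30 min at room temperature.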
NPC1 promoter act: activators of NPC1 promoter. 2.4% of 320,000 active. Huh7 NPC1 promoter luciferase reporter, 24 h. Potency, µM (series often up to 9.22 µM), inactives show top-dose activation, usual class: activators; also: % of control where 0% means no effect; nearly all actives have a fitted effect of over 60% in size
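Luminescence from an NPC1 promoter-driven luciferase reporter in stably transfected Huh7 cells was measured after 24 h compound treatment at 37 °C, followed by 10 min ambient incubation with luciferase detection reagent.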
Rab9 prom act: activators of Rab9 promoter; AID 485297; Potency, µM (doses to about 9.22 µM), for inactives: at the top dose activation, negative = inhibition, actives largely listed as activators; Huh7 Rab9 promoter-luciferase reporter, luminescence, 24 h; 2.8% of 320,000 active; also: % of control where 0% means no effect; nearly all actives have a fitted effect of over 60% in size
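Huh7 reporter line, Rab9 promoter upstream of luciferase. Compound exposure 24 h at 37 °C in reduced-serum medium with 10% FBS. Read-out: luminescence.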
ELG1 genotoxic: induces genotoxicity in HEK293T cells with luciferase-tagged ELG1; HEK293T ELG1-luciferase reporter, luminescence, 16 h; Potency, µM (top dose mostly 46 µM), inactives show top-dose activity change, positive = activation, actives largely listed as activators; 1.3% of 330,000 active; AID 504466; also: % of control where 0% means no effect; nearly all actives have a fitted effect of over 60% in size
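Screening used a luciferase reporter fused to human ELG1 in HEK293T cells. Luminescence was read on a CCD plate imager after 16 hr exposure and 30 min ONE-Glo incubation.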
SMN2 splice up: enhancers of SMN2 splice variant expression; HEK293 SMN2-luciferase splicing reporter, luminescence, 30-36 h; Potency, µM (series often up to 46.1 µM), for the others: at the top dose activity change, positive = activation, actives largely listed as activators; 2.8% of 210,000 active; AID 1458; also: % of control where 0% means no effect; nearly all actives have a fitted effect of over 55% in size
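HEK293 cells carry an SMN2 […]–luciferase reporter in which exon 7 inclusion puts luciferase in frame. Cells were plated 10-12 h before compound addition, then incubated 30-36 h at 37C. ONE-Glo luminescence was read; sodium butyrate at 4.5 mM final served as control.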
* = called active by the depositor; ? = inconclusive; . = not tested or not shown. Calls follow the shape of the dose curve; as a rule, active = well fitted curve in the direction sought with a large enough effect; inconclusive = small, poorly fitted or top-dose-only effect, or another doubt; inactive = no such curve, though single readings can be large; an effect the other way counts as inactive or inconclusive. Potency is read from the fitted curve at half-maximal effect.

SMILES | FLuc modulator | ELG1 repair inh | NPC1 promoter act | Rab9 prom act | ELG1 genotoxic | SMN2 splice up
CSc1ccc(-c2nc3cnccn3c2Nc2ccc3c(c2)OCO3)cc1 | 19µM* | 14.3% | -0.2% | -4.4% | -0.6% | -2.3%
CCOc1ccccc1CNC(=O)C1CCN(c2nn3cc(-c4ccc(F)cc4)nc3s2)CC1 | -5.4% | . | . | . | . | .
Nc1nc(N)c(N=Nc2ccc(C(=O)O)cc2)c(N)n1 | -16.5% | -7.4% | -1.6% | 15.7% | -0.1% | .
Cc1ccc2c(c1)N(C(=O)CCC(=O)NCc1cccs1)CC(C)O2 (configuration not stated) | 3.6% | . | . | . | . | .
CCn1c(C)[n+](Cc2ccccc2)c2ccc(C(=O)OC)cc21 | 1.5% | -29.1% | -5.9% | -4.2% | -0.1% | -22.6%
CC(C)CNC(=O)C1=CC(c2ccc3c(c2)OCO3)=NS(=O)(=O)N1C | 0.9% | . | . | . | . | .
CC(Oc1cccnc1[N+](=O)[O-])C(=O)N1CCc2ccccc21 (configuration not stated) | . | -1.6% | . | . | -2.0% | .
CC1CCc2c(sc(NC(=O)C3CCCO3)c2C#N)C1 (configuration not stated) | 10.7µM* | ? | 3.55µM* | 3.16µM* | ? | 11.2µM*
COc1cc2ccccc2cc1C(=O)Nc1cc(-c2nc3ccccc3o2)ccc1C | -19.8% | . | . | . | . | -3.1%
O=C1C=C(Nc2ccc(O)cc2)C(=O)c2ccccc21 | 5.36µM* | ? | 0.6% | ? | ? | .
COc1cc(-c2nc3sc(C)c(C)c3c(=O)o2)cc(OC)c1OC | -0.2% | 3.6% | 4.3% | -1.8% | -2.8% | .
CC(=O)Oc1ccc(-c2nc3ccccc3c(=O)o2)cc1 | 9.53µM* | 7.5% | -5.3% | 1.1% | -2.5% | .
Cc1ccc(Nc2nnc(-c3ccccc3N)o2)cc1C | 2.69µM* | ? | 3.55µM* | 3.55µM* | ? | .
Cc1cccc(OCC(=O)Nc2ccc3c(c2)C(=O)NC3=O)c1 | -9.6% | 3.3% | -4.2% | -5.2% | -3.9% | .
COC(=O)c1ccc(COc2cc(C)ccc2C)o1 | 10.7µM* | 0.0% | 28.7% | 12.9% | ? | .
COc1ccc(NC(=O)Cn2cc(C(=O)c3ccccc3OC)c(=O)c3ccc(C)nc32)cc1OC | -8.7% | . | . | . | . | .
CCOc1ccccc1NC(=O)C(Sc1nnnn1C)c1ccccc1 (configuration not stated) | 4.2% | -4.0% | -3.7% | 1.1% | -0.3% | -8.4%
COc1cc(Cl)c(C)cc1NC(=O)COc1ccccc1[N+](=O)[O-] | 2.2% | 17.7% | 3.16µM* | ? | 7.7% | 14.2%
Cc1ccc(C(=O)CNc2ccccc2C)cc1 | 6.01µM* | ? | 16.8% | 24.2% | ? | -2.6%
CN(CC(=O)Nc1ccc2c(c1)OCO2)S(=O)(=O)c1cccs1 | 16.9µM* | ? | ? | ? | ? | .
O=C(CSc1nc2c(oc3ccccc32)c(=O)[nH]1)Nc1cccc(Cl)c1 | 1.2µM* | . | . | . | . | 20µM*
N#Cc1ccccc1OCC(=O)Nc1ccc2c(c1)OCCO2 | 9.53µM* | ? | ? | 1.41µM* | ? | .
COc1ccc(Cn2c(=O)[nH]c3cc(C(=O)N4CCN(c5ccccc5F)CC4)ccc3c2=O)cc1 | 2.4% | 6.3% | -10.2% | 0.0% | 2.6% | .
COc1cc(NC(=O)NC2Cc3ccccc3C2)cc(OC)c1 | 16.9µM* | ? | 5.2% | 14.7% | 7.5% | .
CSc1ccc(/C=C/c2nc3ccccc3n2S(=O)(=O)c2ccc(F)c(C)c2)cc1 | 0.269µM* | . | . | . | . | .
CCC(C(=O)Nc1ccc(C)c(C)c1)n1c(=O)c(C(F)(F)F)nc2ccccc21 (configuration not stated) | 3.1% | . | . | . | . | .
COC(=O)c1ccc(C(NC(=O)OCc2ccccc2)/C(I)=C/[C@@H](C)C(=O)Nc2ccccc2)cc1 (some centres not stated) | . | . | . | . | . | 14.2%
COc1cccc(-c2nc(COc3ccc(Cl)cc3Cl)no2)c1 | 15.1µM* | 7.0% | 1.2% | 0.4% | 7.0% | .

Screens: PubChem BioAssay, National Center for Advancing Translational Sciences (NCATS)
